From PubChem BioAssay (Tox21)
Where “and” joins values, the source holds several entries; their conditions need not be identical. Equal values may be shown once. Inconclusive results are not listed. Calls of active or inactive are those of the source. Calls follow the shape of the dose curve; as a rule, active = well fitted cell-killing curve with a large enough effect in the repeat runs; inconclusive = weak or mixed curves, or effect the other way; inactive = flat fitted curve, though single readings scatter.

assay: cAMP Responsive Elements (CRE) small molecule antagonists, cell-based qHTS assay: qHTS cell viability counter screen (AID 2060913); details: CRE-bla HEK293T viability, CellTiter-Glo luminescence, 5 h; series mostly up to 92.4 µM; viability change, negative = cytotoxic: at the top concentration; also: nearly all actives have a fitted effect of over 40% in size
In short: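 Cytotoxicity counter screen multiplexed with the CRE-bla antagonist read: HEK293T cells in DMEM with dialyzed FBS and 25 mM HEPES were treated 3 hrs under 0.25 uM final NKH477, then viability measured by CellTiter-Glo luminescence.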
% is scaled to controls: 0 for no effect and ±100 for the full control effect; potency is read from the fitted curve at half-maximal effect.

SMILES | viability change, negative = cytotoxic | Potency
CC1CN(c2ccccc2)NC1=O (stereo not given) | 7.46% (inactive) | 
NC[C@H](O)c1ccc(O)c(O)c1 |  | inactive
CCCCCCCCCCCCCCCC[N+](C)(C)CC |  | 57.1 µM (active) and 26.6 µM (active)
CCCCCCC=O |  | inactive
Nc1ccc(C(=O)Oc2ccccc2)c(O)c1 | -4.47% [at 42.5 µM] (inactive) | 
CCN(CC)CCOc1ccc(Cc2ccccc2)cc1 | -12.8% [at 42.5 µM] (inactive) | 
CNCc1ccc(NC(=O)c2c[nH]c3c2C(=O)CCC3)cc1 | -0.0665% (inactive) | 
CC(=O)OCC(COC(C)=O)OC(C)=O |  | inactive
CC(C)(C)c1cc(CCC(=O)NCCCCCCNC(=O)CCc2cc(C(C)(C)C)c(O)c(C(C)(C)C)c2)cc(C(C)(C)C)c1O | -1.69% (inactive) | 
Nc1ccc(N)c2c1C(=O)c1ccccc1C2=O | -4.86% (inactive) | 
CCOC(=O)CC(=O)C(=O)OCC | -30.4% (inactive) | 
O=C(Nc1ccc([N+](=O)[O-])cc1Cl)c1cc(Cl)ccc1O | -20.4% (inactive) | 
CC(=O)CCCCn1c(=O)c2c(ncn2C)n(C)c1=O | 5.14% [at 42.5 µM] (inactive) | 
O=C1c2ccccc2C(=O)C1c1ccc2cc(S(=O)(=O)O)cc(S(=O)(=O)O)c2n1 | -9.73% (inactive) | 
O=C(NCN1CCOCC1)c1cnccn1 | 0.0803% [at 42.5 µM] (inactive) | 
CC(C)(O)CCCC1=CCC(C=O)CC1 (stereo not given) | 5.94% (inactive) | 
CCCOC(=O)c1cc(O)c(O)c(O)c1 |  | inactive
CCSC(=O)N(CC(C)C)CC(C)C | 7.91% (inactive) | 
CC(=O)Oc1ccc(C(c2ccc(OC(C)=O)cc2)c2ccccn2)cc1 |  | inactive
COc1ccc(OC)c(Cl)c1 | 0.0713% (inactive) | 

SMILES | viability change, negative = cytotoxic | Potency
C/C=C\C/C=C/CCCCCCCCOC(C)=O | 4.05% (inactive) | 
Cc1cccc(C)c1NC(=O)C(C)N (stereo not given) | -1.14% [at 42.5 µM] (inactive) | 
CCCCN(CCO)CCO | 0.695% (inactive) | 
CC(N)CCCC(C)(C)O (stereo not given) | -1.68% [at 42.5 µM] (inactive) | 
NS(=O)(=O)c1cc2c(cc1C(F)(F)F)NCNS2(=O)=O | 1.9% [at 42.5 µM] (inactive) | 
C=C1C(CCl)(CCl)C2(Cl)C(Cl)C(Cl)C1(Cl)C2(Cl)Cl (stereo not given) |  | 60.4 µM (active)
CN1CC(=O)NC1=N | -0.635% [at 42.5 µM] (inactive) | 
Cc1cc(C)c(C)c(C)c1 | 0.653% (inactive) | 
CCCCCCCCCCCC(=O)NCCCN(C)C |  | 61.1 µM (active)
Cc1onc(-c2ccccc2)c1-c1ccc(S(N)(=O)=O)cc1 | 2.62% [at 42.5 µM] (inactive) | 
CC1CCCCN1CCCOC(=O)c1ccc(OC2CCCCC2)cc1 (stereo not given) | -12.6% [at 42.5 µM] (inactive) | 
O=C(O)c1c(Cl)cccc1Cl | 3.03% (inactive) | 
CCCNC(C)(C)COC(=O)c1ccccc1 | -3.43% [at 42.5 µM] (inactive) | 
Cn1cnc2c(=O)[nH]c(N)nc21 | 10.5% (inactive) | 
CCOC(=O)CC(C)C | 3.74% (inactive) | 
Clc1cc(Cl)c(-c2c(Cl)c(Cl)cc(Cl)c2Cl)cc1Cl | 14.9% [at 42.5 µM] (inactive) | 
CCC(=O)Oc1ccc2c(c1)CC[C@@H]1[C@@H]2CC[C@@]2(C)[C@H]1C[C@@H](OC(=O)CC)[C@@H]2OC(=O)CC | 4.7% [at 42.5 µM] (inactive) | 
Cc1ccc(O)c2ncccc12 | -6.75% [at 42.5 µM] (inactive) | 
CC(C)(COC(=O)c1ccccc1)COC(=O)c1ccccc1 | 7.43% (inactive) | 
[O-]/[N+](=N\O)c1ccccc1 |  | inactive
